# Laboratory results published in PubChem BioAssay (Tox21).
# Values without a mark were called inactive. Results filed as inconclusive are left out. Where a call stands in place of a potency, no number is given. Active and inactive are the calls of the source. Unless noted, calls follow the shape of the dose curve; as a rule, active = well fitted curve in the direction sought with a large enough effect in the repeat runs; inconclusive = weak or mixed curves; inactive = no such curve, though single readings can be large; an effect the other way counts as inactive or inconclusive.
# Experiments:
# [1] = target: Thyrotropin-releasing hormone receptor (Homo sapiens) (UniProt P34981); assay: qHTS assay to identify small molecule agonists of the thyrotropin-releasing hormone receptor (TRHR) signaling pathway (AID 1346891; calls by dose curve;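 also: HEK293 cells expressing TRHR with calcium dye readout; series mostly up to about 58 µM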)
# Procedure, shortened: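 Compounds were tested as agonists at 15 concentrations, in triplicate, on TRHR-Hek293 cells; calcium-sensitive dye fluorescence was recorded for 3 min following addition.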
# [2] = Human pregnane X receptor (PXR) small molecule agonists, qHTS cell viability counter screen (AID 1346977); also: nearly all actives have a fitted effect of over 50% in size
# Procedure, shortened: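 Viability counter screen: CellTiter-Fluor signal in PXR-Luc HepG2 cells, 24hr compound exposure, 37C, 5% CO2.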
# [3] = Caspase-3/7 induction in HepG2 cells by small molecules, qHTS assay (AID 1346978); also: nearly all actives have a fitted effect of over 15% in size
# Procedure, shortened: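 Wild-type HepG2 cells (2,000/well) were settled 5 h at 37 C, 5% CO2, then exposed to compounds in DMSO for 17 h. Caspase-3/7 activity was read by luminescence 30 min after adding Caspase-Glo 3/7 reagent at room temperature.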
# [4] = Caspase-3/7 induction in CHO-K1 cells by small molecules, qHTS cell viability counter screen (AID 1346979); also: nearly all actives have a fitted effect of over 35% in size
# Procedure, shortened: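 Viability readout by fluorescence (CellTiter-Fluor) on wild-type CHO-K1 cells exposed for 16hr at 37C and 5% CO2 to compounds delivered in DMSO; reagent incubated 1hr before reading.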
# [5] = Caspase-3/7 induction in CHO-K1 cells by small molecules, qHTS assay (AID 1346980); also: nearly all actives have a fitted effect of over 15% in size
# Procedure, shortened: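 Wild-type cells were seeded at 1,500 per well and settled 5 hr at 37 C, 5% CO2, then exposed to DMSO-dissolved compounds for 17 hr. Caspase-Glo 3/7 reagent was added, and luminescence was read after 30min at room temperature.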
# [6] = Caspase-3/7 induction in HepG2 cells by small molecules, qHTS cell viability counter screen (AID 1346981); also: series mostly up to about 92 µM; nearly all actives have a fitted effect of over 30% in size
# Procedure, shortened: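 Counter screen for cytotoxicity: HepG2 exposed 16 hr to compounds, then CellTiter-Fluor viability signal (fluorescence, 1 hr reagent incubation).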
# [7] = target: Cytochrome P450 2C19 (Homo sapiens) (UniProt P33261); assay: Cytochrome P450 Family 2 Subfamily C Member 19 (CYP2C19) small molecule antagonists: luciferase reporter qHTS assay (AID 1671197); also: nearly all actives have a fitted effect of over 65% in size; also: potency is read from the fitted curve at half-maximal effect
# Procedure, shortened: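 Enzyme-substrate mix with proluciferin substrate (P450-Glo CYP2C19 system) preincubated with compounds 10 min at room temperature; NADPH regeneration solution added, 37C for 1 h; detection reagent stops reaction, luminescence read after 20 min. Ketoconazole positive control.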
# [8] = target: Cytochrome P450 2C9 (Homo sapiens) (UniProt P11712); assay: Cytochrome P450 Family 2 Subfamily C Member 9 (CYP2C9) small molecule antagonists: luciferase reporter qHTS assay (AID 1671198); also: nearly all actives have a fitted effect of over 50% in size; also: potency is read from the fitted curve at half-maximal effect
# Procedure, shortened: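 CYP2C9 activity was measured with a P450-Glo proluciferin substrate. Enzyme–substrate mix was held with compound for 10 min at room temperature, then NADPH regeneration solution was added for 1 h at 37C. Luciferin product was read as luminescence.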
# [9] = target: Cytochrome P450 1A2 (Homo sapiens) (UniProt P05177); assay: Cytochrome P450 Family 1 Subfamily A Member 2 (CYP1A2) small molecule antagonists: luciferase reporter qHTS assay (AID 1671199); also: nearly all actives have a fitted effect of over 50% in size; also: potency is read from the fitted curve at half-maximal effect
# Procedure, shortened: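 Signal from luciferin formed by CYP1A2 from a proluciferin substrate is read as luminescence, expressed in relative luminescence units. Compounds sit with enzyme 10 min, NADPH-driven reaction runs 1 h, all at room temperature.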
# [10] = target: Voltage-gated inwardly rectifying potassium channel KCNH2 (Homo sapiens) (UniProt Q12809); assay: Human Ether-a-go-go-Related Gene (hERG) channel small molecule antagonists: fluorescence cell-based qHTS assay (AID 1671200); also: nearly all actives have a fitted effect of over 50% in size; also: potency is read from the fitted curve at half-maximal effect
# Procedure, shortened: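 Thallium served as the potassium surrogate; its influx into dye-loaded U2OS cells carrying the channel was measured by fluorescence over 2 min.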
# [11] = target: Cytochrome P450 3A4 (Homo sapiens) (UniProt P08684); assay: Cytochrome P450 Family 3 Subfamily A Member 4 (CYP3A4) small molecule antagonists: luciferase reporter qHTS assay (AID 1671201); also: nearly all actives have a fitted effect of over 50% in size; also: potency is read from the fitted curve at half-maximal effect
# Procedure, shortened: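 Relative luminescence units after 20 min with luciferin detection reagent served as read-out. Beforehand, CYP3A4 turned over a proluciferin substrate for 1 h at room temperature with NADPH regeneration, following 10 min compound preincubation.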
# [12] = target: Nuclear receptor subfamily 1 group I member 2 (Homo sapiens) (UniProt O75469); assay: Human pregnane X receptor (PXR) small molecule agonists, qHTS assay (AID 1346982); also: nearly all actives have a fitted effect of over 35% in size; also: potency is read from the fitted curve at half-maximal effect
# Procedure, shortened: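 Luminescence (ONE-Glo, 30 min RT) after 24 hr compound exposure of PXR-Luc HepG2 cells; cells rested 5 hr post-plating in 5% charcoal-stripped FBS medium.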
# [13] = target: Cytochrome P450 2D6 (Homo sapiens) (UniProt P10635); assay: Cytochrome P450 Family 2 Subfamily D Member 6 (CYP2D6) small molecule antagonists: luciferase reporter qHTS assay (AID 1671196); also: nearly all actives have a fitted effect of over 50% in size; also: potency is read from the fitted curve at half-maximal effect
# Procedure, shortened: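 Inhibition of CYP2D6 was gauged by loss of luminescence, since light produced tracks the luciferin generated from a proluciferin substrate. A 10 min room-temperature preincubation preceded 1 h NADPH-supported turnover.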
# [14] = target: Nuclear receptor subfamily 1 group I member 2 (Homo sapiens) (UniProt O75469); assay: CYP3A4 induction through human pregnane X receptor (PXR) by small molecules, qHTS assay (AID 1346984); also: nearly all actives have a fitted effect of over 40% in size
# Procedure, shortened: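 DPX-2 reporter cells; 24h cpd, 37C; Luciferin-IPA 3uM final x3h; One-Glo 30 min RT; lumi read.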
# [15] = target: Nuclear receptor subfamily 1 group I member 2 (Homo sapiens) (UniProt O75469); assay: Human pregnane X receptor (PXR) activation by small molecules, qHTS assay (AID 1346985); also: nearly all actives have a fitted effect of over 40% in size
# Procedure, shortened: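 DPX-2 cells (HepG2 co-transfected with a PXR response element and a CYP3A4-promoter luciferase construct) were seeded at 2,000 per well, rested 5 hr at 37C, then exposed to DMSO-dissolved compounds for 24 hr. Activation was read as luciferase luminescence.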
# [16] = target: Nuclear receptor subfamily 1 group I member 2 (Rattus norvegicus) (UniProt Q9R1A7); assay: Rat pregnane X receptor (rPXR) activation by small molecules, qHTS assay (AID 1346983); conditions: rPXR luciferase reporter cells, One-Glo luminescence, 24 h; max activation: active compounds read high; also: nearly all actives have a fitted effect of over 20% in size
# Procedure, shortened: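 Cell-based rPXR luciferase reporter assay, 2,000 cells per well, rested 5hr at 37 C before compound addition in DMSO, then 24 hr at 37 C. One-Glo reagent was added and luminescence read after 30 min at room temperature.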
# Sequence of Voltage-gated inwardly rectifying potassium channel KCNH2 (Homo sapiens) (Q12809 whole entry, looked up): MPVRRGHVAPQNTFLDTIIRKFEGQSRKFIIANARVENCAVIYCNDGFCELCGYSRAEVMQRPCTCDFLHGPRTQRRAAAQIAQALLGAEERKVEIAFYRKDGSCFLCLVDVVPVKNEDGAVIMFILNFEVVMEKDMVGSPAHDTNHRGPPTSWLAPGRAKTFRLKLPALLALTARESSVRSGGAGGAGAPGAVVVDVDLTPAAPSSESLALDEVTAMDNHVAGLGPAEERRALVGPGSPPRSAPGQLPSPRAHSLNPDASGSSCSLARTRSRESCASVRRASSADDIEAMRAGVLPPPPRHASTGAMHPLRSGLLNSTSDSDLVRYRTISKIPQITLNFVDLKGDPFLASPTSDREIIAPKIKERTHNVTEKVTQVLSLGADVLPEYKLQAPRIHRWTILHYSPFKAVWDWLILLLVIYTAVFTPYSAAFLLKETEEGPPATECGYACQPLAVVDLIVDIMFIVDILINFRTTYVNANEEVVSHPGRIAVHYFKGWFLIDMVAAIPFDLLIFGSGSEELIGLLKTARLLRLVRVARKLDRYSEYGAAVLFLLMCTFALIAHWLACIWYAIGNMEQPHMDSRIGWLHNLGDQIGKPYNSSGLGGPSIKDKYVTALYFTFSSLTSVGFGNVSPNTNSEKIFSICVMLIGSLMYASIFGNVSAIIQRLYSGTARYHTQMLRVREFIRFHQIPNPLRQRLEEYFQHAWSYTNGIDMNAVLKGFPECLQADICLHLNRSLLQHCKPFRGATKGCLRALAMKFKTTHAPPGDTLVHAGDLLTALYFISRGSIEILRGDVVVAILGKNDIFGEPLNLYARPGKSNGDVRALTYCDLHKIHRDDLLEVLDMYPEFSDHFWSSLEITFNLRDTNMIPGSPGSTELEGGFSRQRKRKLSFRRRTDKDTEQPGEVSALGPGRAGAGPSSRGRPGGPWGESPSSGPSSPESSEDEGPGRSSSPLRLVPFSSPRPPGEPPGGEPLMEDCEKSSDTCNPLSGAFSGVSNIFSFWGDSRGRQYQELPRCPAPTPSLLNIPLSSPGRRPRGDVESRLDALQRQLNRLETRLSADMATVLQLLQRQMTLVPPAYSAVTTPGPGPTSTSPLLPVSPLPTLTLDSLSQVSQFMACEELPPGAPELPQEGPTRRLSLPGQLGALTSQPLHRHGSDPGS
# Sequence of Cytochrome P450 3A4 (Homo sapiens) (P08684 whole entry, looked up): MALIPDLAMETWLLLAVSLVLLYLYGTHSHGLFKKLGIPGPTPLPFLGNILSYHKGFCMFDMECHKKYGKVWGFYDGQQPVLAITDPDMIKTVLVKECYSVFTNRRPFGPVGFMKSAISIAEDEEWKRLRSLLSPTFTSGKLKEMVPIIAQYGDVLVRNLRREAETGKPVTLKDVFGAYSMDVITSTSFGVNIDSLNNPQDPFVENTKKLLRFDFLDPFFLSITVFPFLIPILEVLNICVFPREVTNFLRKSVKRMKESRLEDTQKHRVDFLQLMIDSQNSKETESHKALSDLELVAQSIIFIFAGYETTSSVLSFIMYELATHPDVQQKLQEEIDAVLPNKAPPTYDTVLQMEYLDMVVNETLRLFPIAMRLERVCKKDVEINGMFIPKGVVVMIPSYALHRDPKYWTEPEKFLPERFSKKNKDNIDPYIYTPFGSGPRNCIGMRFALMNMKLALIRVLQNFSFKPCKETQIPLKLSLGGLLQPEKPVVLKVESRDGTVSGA
# Sequence of Nuclear receptor subfamily 1 group I member 2 (Homo sapiens) (O75469 whole entry, looked up): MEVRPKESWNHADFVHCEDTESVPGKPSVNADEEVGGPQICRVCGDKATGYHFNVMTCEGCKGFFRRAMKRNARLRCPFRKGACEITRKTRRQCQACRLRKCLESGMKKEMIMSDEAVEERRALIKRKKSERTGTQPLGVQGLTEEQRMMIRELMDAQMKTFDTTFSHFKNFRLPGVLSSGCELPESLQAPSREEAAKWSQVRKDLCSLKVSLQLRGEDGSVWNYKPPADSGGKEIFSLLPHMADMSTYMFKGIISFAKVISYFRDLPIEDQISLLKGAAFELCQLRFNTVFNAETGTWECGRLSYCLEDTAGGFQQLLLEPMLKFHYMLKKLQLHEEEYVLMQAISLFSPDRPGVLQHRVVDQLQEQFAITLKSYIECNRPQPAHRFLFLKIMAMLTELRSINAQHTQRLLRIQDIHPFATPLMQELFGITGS
# Sequence of Cytochrome P450 2D6 (Homo sapiens) (P10635 whole entry, looked up): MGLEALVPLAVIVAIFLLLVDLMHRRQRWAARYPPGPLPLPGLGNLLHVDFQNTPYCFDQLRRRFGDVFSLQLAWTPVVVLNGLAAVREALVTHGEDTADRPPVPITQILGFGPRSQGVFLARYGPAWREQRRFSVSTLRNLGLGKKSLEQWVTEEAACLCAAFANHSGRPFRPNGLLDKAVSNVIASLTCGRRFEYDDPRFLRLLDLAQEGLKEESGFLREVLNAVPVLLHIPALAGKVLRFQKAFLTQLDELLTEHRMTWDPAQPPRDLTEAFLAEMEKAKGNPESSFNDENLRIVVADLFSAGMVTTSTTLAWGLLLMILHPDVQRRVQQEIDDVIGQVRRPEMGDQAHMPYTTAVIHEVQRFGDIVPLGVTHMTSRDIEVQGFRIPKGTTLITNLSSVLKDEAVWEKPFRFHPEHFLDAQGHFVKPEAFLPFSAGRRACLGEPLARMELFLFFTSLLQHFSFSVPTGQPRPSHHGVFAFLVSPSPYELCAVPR
# Sequence of Cytochrome P450 2C9 (Homo sapiens) (P11712 whole entry, looked up): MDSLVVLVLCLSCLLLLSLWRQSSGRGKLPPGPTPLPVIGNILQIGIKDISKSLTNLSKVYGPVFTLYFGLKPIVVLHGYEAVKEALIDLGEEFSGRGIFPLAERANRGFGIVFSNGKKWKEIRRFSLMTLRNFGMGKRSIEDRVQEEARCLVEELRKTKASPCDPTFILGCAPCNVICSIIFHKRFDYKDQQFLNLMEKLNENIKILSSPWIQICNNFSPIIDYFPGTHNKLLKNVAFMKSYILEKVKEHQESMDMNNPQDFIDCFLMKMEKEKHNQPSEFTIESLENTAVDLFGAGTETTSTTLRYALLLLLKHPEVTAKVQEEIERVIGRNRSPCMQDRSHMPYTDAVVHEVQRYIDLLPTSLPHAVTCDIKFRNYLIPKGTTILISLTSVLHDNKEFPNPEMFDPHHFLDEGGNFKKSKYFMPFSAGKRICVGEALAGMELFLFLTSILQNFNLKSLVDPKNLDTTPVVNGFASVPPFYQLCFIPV
# Sequence of Cytochrome P450 2C19 (Homo sapiens) (P33261 whole entry, looked up): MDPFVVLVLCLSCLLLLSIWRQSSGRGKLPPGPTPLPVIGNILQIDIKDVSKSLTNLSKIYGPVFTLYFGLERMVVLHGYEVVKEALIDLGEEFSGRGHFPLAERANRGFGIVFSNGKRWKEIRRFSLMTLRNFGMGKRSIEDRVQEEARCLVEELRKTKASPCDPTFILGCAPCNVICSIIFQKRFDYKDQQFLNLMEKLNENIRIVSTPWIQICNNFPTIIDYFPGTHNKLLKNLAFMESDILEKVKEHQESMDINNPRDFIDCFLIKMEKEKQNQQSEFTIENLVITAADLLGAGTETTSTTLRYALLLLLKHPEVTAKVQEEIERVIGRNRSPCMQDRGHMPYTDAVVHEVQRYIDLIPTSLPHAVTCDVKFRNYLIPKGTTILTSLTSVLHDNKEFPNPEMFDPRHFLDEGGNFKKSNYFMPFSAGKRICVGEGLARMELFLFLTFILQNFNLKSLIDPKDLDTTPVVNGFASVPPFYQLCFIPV
# Sequence of Cytochrome P450 1A2 (Homo sapiens) (P05177 whole entry, looked up): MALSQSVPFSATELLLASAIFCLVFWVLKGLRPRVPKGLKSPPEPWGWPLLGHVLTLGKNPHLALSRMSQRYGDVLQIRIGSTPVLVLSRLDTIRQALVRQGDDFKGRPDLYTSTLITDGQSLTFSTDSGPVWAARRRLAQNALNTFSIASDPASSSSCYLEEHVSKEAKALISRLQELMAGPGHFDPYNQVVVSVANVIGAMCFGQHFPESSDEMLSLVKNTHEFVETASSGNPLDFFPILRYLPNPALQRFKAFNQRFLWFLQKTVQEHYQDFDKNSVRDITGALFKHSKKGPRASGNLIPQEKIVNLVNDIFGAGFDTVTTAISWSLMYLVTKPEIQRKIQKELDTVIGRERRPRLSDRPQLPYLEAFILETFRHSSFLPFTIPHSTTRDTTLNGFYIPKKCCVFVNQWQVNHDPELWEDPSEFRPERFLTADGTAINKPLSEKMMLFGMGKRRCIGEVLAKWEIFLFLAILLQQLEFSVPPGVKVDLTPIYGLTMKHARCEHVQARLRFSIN
# Sequence of Thyrotropin-releasing hormone receptor (Homo sapiens) (P34981 whole entry, looked up): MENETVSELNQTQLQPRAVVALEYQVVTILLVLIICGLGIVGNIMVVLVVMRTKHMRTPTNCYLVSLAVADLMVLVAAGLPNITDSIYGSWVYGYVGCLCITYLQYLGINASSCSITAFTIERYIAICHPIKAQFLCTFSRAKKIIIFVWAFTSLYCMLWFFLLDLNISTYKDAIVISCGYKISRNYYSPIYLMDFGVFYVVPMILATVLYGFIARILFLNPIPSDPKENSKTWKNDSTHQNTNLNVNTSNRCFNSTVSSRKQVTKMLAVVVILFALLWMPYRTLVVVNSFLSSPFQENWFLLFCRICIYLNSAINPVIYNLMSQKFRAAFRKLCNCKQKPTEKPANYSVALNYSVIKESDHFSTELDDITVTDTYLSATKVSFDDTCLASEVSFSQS
# Sequence of Nuclear receptor subfamily 1 group I member 2 (Rattus norvegicus) (Q9R1A7 whole entry, looked up): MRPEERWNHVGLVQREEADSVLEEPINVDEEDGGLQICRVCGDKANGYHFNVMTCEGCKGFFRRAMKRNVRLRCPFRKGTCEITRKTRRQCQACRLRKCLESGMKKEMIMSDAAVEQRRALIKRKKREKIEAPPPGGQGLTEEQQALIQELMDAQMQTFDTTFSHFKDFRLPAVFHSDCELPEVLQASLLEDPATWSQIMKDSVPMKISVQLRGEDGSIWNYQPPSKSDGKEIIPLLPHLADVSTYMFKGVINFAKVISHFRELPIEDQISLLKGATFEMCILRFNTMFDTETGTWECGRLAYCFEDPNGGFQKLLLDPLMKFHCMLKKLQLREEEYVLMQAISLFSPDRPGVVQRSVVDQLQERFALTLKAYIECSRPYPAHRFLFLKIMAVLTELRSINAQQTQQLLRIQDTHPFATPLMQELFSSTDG
SMILES,outcome [1],Potency [2],outcome [3],Potency [4],outcome [5],outcome [6],Potency [7],Potency [8],Potency [9],Potency [10],Potency [11],Potency [12],Potency [13],Potency [14],Potency [15],max activation [16]
Cc1onc(-c2ccccc2)c1-c1ccc(S(N)(=O)=O)cc1,inactive,inactive,inactive,inactive,inactive,inactive,7.76 µM (active),13.8 µM (active),inactive,inactive,inactive,,,,,
C=CCOc1nc(OCC=C)nc(OCC=C)n1,inactive,inactive,inactive,inactive,inactive,inactive,1.78 µM (active),15.9 µM (active),6.33 µM (active),inactive,12.6 µM (active),,,,,
COc1cccc(OC)c1,inactive,inactive,inactive,inactive,,inactive,,inactive,inactive,inactive,inactive,inactive,inactive,,,
CCN(CC)S(=O)(=O)c1ccc(C(=O)O)cc1,inactive,inactive,inactive,inactive,,inactive,,,inactive,inactive,inactive,inactive,,inactive,inactive,
CCCCCN(CCCCC)C(=O)C(CCC(=O)O)NC(=O)c1ccc(Cl)c(Cl)c1 (stereo not given),inactive,inactive,inactive,inactive,,inactive,,2.19 µM (active),inactive,9.52 µM (active),,inactive,,,,
CCC(=O)c1cccc(Cl)c1,inactive,inactive,inactive,inactive,,inactive,,inactive,inactive,inactive,inactive,inactive,inactive,,,
CCCCCCC(CCCCCCCCCCC(=O)OCC(COC(C)=O)OC(C)=O)OC(C)=O (stereo not given),inactive,inactive,inactive,inactive,,inactive,inactive,2.45 µM (active),,inactive,inactive,inactive,inactive,,,
NS(=O)(=O)c1cc2c(cc1Cl)NC(CSCc1ccccc1)=NS2(=O)=O,inactive,inactive,inactive,inactive,,inactive,,4.9 µM (active),inactive,inactive,,inactive,34.7 µM (active),inactive,inactive,
CC(C)c1ccc2oc3nc(N)c(C(=O)O)cc3c(=O)c2c1,inactive,inactive,inactive,inactive,,inactive,,13.8 µM (active),17.4 µM (active),inactive,,0.335 µM (active),15.5 µM (active),inactive,inactive,
CC12CCC(CC1=O)C2(C)C (stereo not given),inactive,inactive,inactive,inactive,,inactive,inactive,inactive,inactive,inactive,inactive,inactive,,,,
CC1CCN(CCCC(=O)c2ccc(F)cc2)CC1,inactive,inactive,inactive,inactive,,inactive,34.7 µM (active),inactive,inactive,,inactive,inactive,0.246 µM (active),inactive,inactive,
CCCCCCCCCCC1CO1 (stereo not given),inactive,inactive,inactive,inactive,,inactive,inactive,inactive,inactive,inactive,inactive,inactive,,,,
O=C(O)/C=C/c1ccc(Cn2ccnc2)cc1,inactive,inactive,inactive,inactive,inactive,inactive,,17.4 µM (active),24.5 µM (active),inactive,,,inactive,,,
N#CCc1ccccc1[N+](=O)[O-],inactive,inactive,inactive,inactive,inactive,inactive,,,31.3 µM (active),inactive,inactive,,78.7 µM (active),,,
CC(C)=CCC/C(C)=C/C(=O)O,inactive,inactive,inactive,inactive,inactive,,39.9 µM (active),,inactive,inactive,inactive,inactive,inactive,,,
CCC(C(=O)NC(N)=O)c1ccccc1 (stereo not given),inactive,inactive,inactive,inactive,,inactive,79.6 µM (active),inactive,28.3 µM (active),inactive,inactive,inactive,inactive,inactive,inactive,-2.91%
